# Test results from PubChem BioAssay AID588342 (National Center for Advancing Translational Sciences (NCATS), 2011).
# Several values for one entry are separate records, joined by “and”; a condition that tells them apart may be missing. Identical values can stand only once. Among all 360,000 compounds or so, about 25,000 (6.9%) were called active. Roughly 9% stayed inconclusive and do not appear here. Calls follow the shape of the dose curve; as a rule, active = well fitted inhibition curve with a large enough effect; inconclusive = small, poorly fitted or top-dose-only effect; inactive = flat fitted curve, though single readings scatter. Many of the other results were omitted from the sample, so actives are more common in it than they were.
# Target: Luciferin 4-monooxygenase (Photinus pyralis) (UniProt P08659)
# Sequence (P08659 whole entry, looked up): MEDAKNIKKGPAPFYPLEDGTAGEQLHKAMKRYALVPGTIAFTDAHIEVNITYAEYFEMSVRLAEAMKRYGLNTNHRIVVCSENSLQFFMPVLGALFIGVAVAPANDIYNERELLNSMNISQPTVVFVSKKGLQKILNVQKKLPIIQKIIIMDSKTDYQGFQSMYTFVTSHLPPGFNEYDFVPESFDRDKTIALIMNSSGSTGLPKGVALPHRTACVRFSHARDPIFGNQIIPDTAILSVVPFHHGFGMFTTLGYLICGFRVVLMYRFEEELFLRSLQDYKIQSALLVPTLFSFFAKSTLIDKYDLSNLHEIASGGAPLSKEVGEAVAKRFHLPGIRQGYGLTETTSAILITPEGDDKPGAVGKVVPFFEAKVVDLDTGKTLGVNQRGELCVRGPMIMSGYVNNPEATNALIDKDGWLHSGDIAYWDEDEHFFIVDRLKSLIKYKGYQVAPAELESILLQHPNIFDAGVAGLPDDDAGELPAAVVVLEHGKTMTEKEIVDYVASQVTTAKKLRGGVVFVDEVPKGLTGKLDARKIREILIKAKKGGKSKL
# Experiment: qHTS profiling assay for firefly luciferase inhibitor/activator using purifed enzyme and Km concentrations of substrates (counterscreen for miR-21 project); also: nearly all actives have a fitted effect of over 55% in size;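 as to activity change, negative = inhibition: plate controls were vehicle for no effect and reference inhibitor for full effect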
# Conditions: purified FLuc, luminescence inhibition; series mostly up to 57.5 µM; activity change, negative = inhibition: at the top concentration
# In short: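 Purified P. pyralis luciferase (10nM final) with 10uM D-luciferin and 10uM ATP (Km levels) in 50mM Tris acetate pH 7.5, 10mM Mg acetate, 0.01% Tween-20, 0.05% BSA; qHTS 6-point titration, ~60 µM downward; luminescence read.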
# Potency is read from the fitted curve at half-maximal effect.
SMILES,"activity change, negative = inhibition",Potency
CC(C)=C1SC(N2CCN(c3cccc(C)c3)CC2)=NC1=O,0.206% (inactive),
N#Cc1ccccc1Cn1cnc2nc3c(cc2c1=O)CCCC3,2.97% (inactive),
COc1ccc(OC)c(/C=C/C(=O)OCC(=O)Nc2ccc3c(c2)OCCO3)c1,0.779% (inactive),
COc1ccc(C(=O)Nc2ccnn2C2CCN(Cc3ccncc3)CC2)cc1,-1.5% (inactive),
Cc1cc2c(cc3c(SCc4nc(-c5ccccc5)oc4C)nnc(C)n32)o1,-1.75% (inactive),
Cc1cc(C(=O)N/N=C/c2ccccn2)c2ccccc2n1,-0.51% (inactive),
N#Cc1nc(-c2cccc3ccccc23)oc1N,-11.7% (inactive),
COC(=O)c1ccc(NC(=O)c2cc(Cl)ccc2OC)cc1,-7.08% (inactive),
O=C(C1CCC(Cn2c(=O)c3sccc3n(Cc3ccccc3F)c2=O)CC1)N1CCCCC1 (stereo unspecified),-10.1% (inactive),
Cc1cccc(C(=O)N2CCc3c([nH]c4ccccc34)C2CC(C)C)n1 (stereo unspecified),,16.9 µM (active)
CN(C(=O)COC(=O)c1ccc(Br)o1)c1c(N)n(Cc2ccccc2)c(=O)[nH]c1=O,-17% (inactive),
CCOC(=O)c1scc(-c2ccc(C)cc2)c1S(=O)(=O)Nc1cc(C)ccc1C,-14.5% (inactive),
Cc1ccc(/C=C2\CCn3c2nc2cc(C(=O)O)ccc2c3=O)c(C)c1,4.09% (inactive),
CCc1cc2c(-c3ccccc3)cc(=O)oc2c2c1OCN(Cc1ccc(C)cc1)C2,-2.21% (inactive),
CCn1c(COc2c(C)cccc2C)nnc1SCc1nc2ccccc2c(=O)[nH]1,7.76% (inactive),
Brc1ccc(-c2noc(-c3ccccc3)n2)o1,,2.13 µM (active) and 1.35 µM (active)
O=C(CN1C(=O)S/C(=C\c2ccccc2Cl)C1=O)NC1C=CS(=O)(=O)C1 (stereo unspecified),-2.59% (inactive),
CC(=O)c1c(C)[nH]c(C(=O)COc2ccc3c(C)cc(=O)oc3c2)c1C,5.31% (inactive),
CCOC(=O)c1ccc(NC(=O)C2CC(=O)N(c3ccc4c(c3)OCCO4)C2)cc1 (stereo unspecified),4.6% (inactive),
Cc1cccc(C(=O)Nc2nnc(S(=O)(=O)N3CCCCCC3)s2)c1,,26.9 µM (active)
Cn1c(=O)c2sccc2n2c(CCC(=O)NCc3ccccc3Cl)nnc12,-5.43% (inactive),
COc1ccc(C(=O)Nc2nonc2-c2ccc(OC)c(OC)c2)cc1Cl,,inactive
Cc1ccc(Cl)cc1N1CCN(C(=O)C2CCC(CNS(=O)(=O)c3cccs3)CC2)CC1 (stereo unspecified),0.57% (inactive),
COc1ccc(CNC(=O)c2cc3c(-c4ccccc4F)nn(C)c3s2)c(OC)c1,2.08% (inactive),
CCCn1c(C2CCCN2c2nc(-c3ccc(OC)cc3)cs2)nc2ccccc21 (stereo unspecified),-4.67% (inactive),
Cc1ccc(-n2ncc3c(=O)[nH]cnc32)c(C)c1,0.0061% (inactive),

SMILES,"activity change, negative = inhibition",Potency
O=C(CSc1nc2nccnc2c(=O)n1CCc1c[nH]c2ccccc12)Nc1ccccc1F,-13.8% (inactive),
COc1cc(NS(=O)(=O)c2ccc3c(c2)OCC(C(=O)N2CCCC2)O3)cc(OC)c1 (stereo unspecified),-13.5% (inactive),
CN(C)c1cccc(C(=O)Nc2nc3ccc(S(=O)(=O)NC(C)(C)C)cc3s2)c1,-12.4% (inactive),
COC(=O)c1ccc2c(c1)N(CC(=O)Nc1ccc(C)c(C)c1)C(=O)c1ccccc1S2,-1.58% (inactive),
S=C(NCCc1ccccc1)N1CCCCC1,,16.9 µM (active)
CCOc1ccc2oc(=O)cc(CN3CCN(C(=O)c4ccc(F)cc4)CC3)c2c1,-5.98% (inactive),
CCc1cc(C(N)=O)c(NC(=O)c2ccc(OC)cc2)s1,,6.01 µM (active)
Cc1ccc(SCCSc2ncccn2)cc1,,1.69 µM (active)
O=C(Nc1c(C(=O)N2CCN(c3ccc(F)cc3)CC2)oc2ccccc12)c1ccco1,-7.89% (inactive),
O=C(Nc1c2c(nc3ccccc13)CCCC2)c1ccccc1Br,-0.545% (inactive),
CCOC(=O)N1CCN(Cc2nc3cc(NC(=O)CC)ccc3n2CC)CC1,0.0734% (inactive),
S=C(NCc1ccc2c(c1)OCO2)NCc1ccco1,-12.6% (inactive),
Cc1cccc(C)c1OC(=O)CSc1nnc(-c2ccccc2)o1,2.68% (inactive),
CCCn1c(=O)c(-c2ccccc2)c(O)c2ccccc21,3.5% (inactive),
Cc1ccc(CNC(=O)CSc2c(C)cnc3c2c(=O)n(C)c(=O)n3C)cc1,-0.897% (inactive),
Clc1ccccc1SCc1nc2ccccc2[nH]1,,13.5 µM (active)
COc1ccccc1CNC(=O)CCCN1C(=O)NC2(CCCC2)C1=O,-1.94% (inactive),
COc1ccc(OC)c(CNC(=O)CCc2nc(-c3cccs3)no2)c1,4.41% (inactive),
CC(=O)N1c2ccccc2CC1C(=O)N1CCN(c2ccc(F)cc2)CC1 (stereo unspecified),-0.433% (inactive),
Cc1ccc(S(=O)(=O)N(C)CC(=O)NCC(c2ccc(F)cc2)N2CCOCC2)cc1 (stereo unspecified),6.77% (inactive),
Cc1ccc2oc(=O)c3cnn(CC(=O)NCc4ccccc4Cl)c3c2c1,0.217% (inactive),
Cc1nn(Cc2ccc(F)cc2)c(C)c1NC(=O)c1cc(CC(C)C)on1,-4.75% (inactive),
CCOc1ccc(C(=O)Nc2ccc(CN3CCOCC3)cc2)cc1Cl,,7.57 µM (active)
COc1ccccc1Nc1c2c(nc3ccc(NC(=O)/C=C/c4cc(OC)c(OC)c(OC)c4)cc13)CCCC2,22.1% (inactive),
O=C(/C=C/c1cccs1)c1cc(Cl)ccc1OC(=O)N1CCOCC1,-0.486% (inactive),
CCc1nn(CC(=O)NCC(C)c2ccccc2)c(=O)c2cc3occc3n12 (stereo unspecified),-4.47% (inactive),

SMILES,"activity change, negative = inhibition",Potency
O=C(Cc1c(F)cccc1Cl)Nc1ccc(-n2cnnn2)cc1,2.75% (inactive),
C/C(N)=C(/C#N)C(=O)COC(=O)c1cc(-c2cccc(Br)c2)nc2ccccc12,-18.4% (inactive),
CSCCNC(=O)c1ccc2nc(Cc3ccccc3F)oc2c1,,19 µM (active)
Cc1ccc2nc(/C(C#N)=C\c3ccc(OC(=O)c4cccs4)cc3)[nH]c2c1,-3.56% (inactive),
CCCCNC(=O)C1CCCN(c2nnc(C)c3c(C)n(-c4ccc(Cl)cc4)nc23)C1 (stereo unspecified),-6.66% (inactive),
Cn1c(N)c(C(=O)COC(=O)COc2ccc(Cl)cc2)c(=O)n(C)c1=O,0.687% (inactive),
CN(C(=O)c1ccccn1)c1nnc(-c2ccccn2)s1,,3.38 µM (active)
CC(=O)Nc1ccc(S(=O)(=O)N2CCN(c3ccccc3)CC2)cc1,-1.03% (inactive),
CCOc1ccc(N/C=C/C(=O)c2ccccc2)cc1,,0.269 µM (active)
Cc1oc2ccc(O)c(CN3CCC(C)CC3)c2c1C(=O)Nc1ccccc1,-3.71% (inactive),
CC(C)CNC(=O)C(=O)NCc1ccccc1,0.285% (inactive),
CCCC(=O)Nc1cccc(NC(=S)NC(=O)C(C)Oc2ccc(Cl)cc2Cl)c1 (stereo unspecified),0.164% (inactive),
Cc1cc(C)c(NC(=O)CSc2nc3nccnc3c(=O)n2CCc2c[nH]c3ccccc23)c(C)c1,1.53% (inactive),
COc1ccccc1N1CCN(S(=O)(=O)CCNC(=O)COc2ccc(F)cc2)CC1,-6.01% (inactive),
O=C(CSCc1c(F)cccc1Cl)NCC1CCCO1 (stereo unspecified),2.11% (inactive),
CCOc1ccc(NC(=O)c2cnn(-c3ccccc3)c2-n2cccc2)cc1,-19.4% (inactive),
COc1ccc([C@H]2CC(=O)C=C(c3ccc(OC(F)(F)F)cc3)C2)cc1OC,-0.992% (inactive),
COc1ccccc1C(=O)Nc1ccc(C)c(S(=O)(=O)N2CCCCC2)c1,-15.8% (inactive),
COc1ccc(-c2cc(-c3ccc(F)cc3)nc3c2COc2ccccc2-3)cc1,2.55% (inactive),
CCc1ccc(N(CC)C(=O)CCn2cnc3onc(-c4ccc(F)cc4)c3c2=O)cc1,-0.244% (inactive),
Cc1cccc(OCC(=O)Nc2ccc(C(=O)O)cc2NC(=O)COc2cccc(C)c2)c1,0.888% (inactive),
CC1CCN(C2=NC(=O)/C(=C/c3ccc(O)cc3)S2)CC1,,10.7 µM (active)
Cc1cccc(C(=O)Nc2ccc(CC(=O)O)cc2)c1,,9.53 µM (active)
CCOC(=O)c1ccc(CN(Cc2ccccc2)S(=O)(=O)c2ccc(Cl)cc2)cc1,-11.5% (inactive),
C/C(=N/NC(=O)C1COc2ccccc2O1)c1ccco1 (stereo unspecified),2.51% (inactive),
Nc1c(Cl)cc(-c2csc(N3CCCC3c3nc4cc(Cl)c(Cl)cc4n3CCOCCO)n2)cc1Cl (stereo unspecified),-2.84% (inactive),

SMILES,"activity change, negative = inhibition",Potency
Cc1cc(C)cc(NC(=O)c2cnc3sc(N4CCCC4)nn3c2=O)c1,-2.76% (inactive),
C/C=C/c1ccc(OCCOc2ccc(C=O)cc2OC)c(OC)c1,11.6% (inactive),
O=C(COc1ccc(S(=O)(=O)Nc2cccc(C(F)(F)F)c2)cc1)N1CCOCC1,3.06% (inactive),
Cc1cccc(C(=O)N2c3nc(-c4ccco4)nn3C3(CCCCC3)[C@@H]3CCCC[C@@H]32)c1,-9.38% (inactive),
O=S(=O)(NCC(c1ccccc1)N1CCc2ccccc21)c1ccccc1 (stereo unspecified),-6.21% (inactive),
C=CCNC(=O)c1ccc(C)c(Br)c1,-2.07% (inactive),
CCOC(=O)c1nnn(CC(=O)NC(=O)Nc2ccccc2F)c1C(=O)OCC,-6.37% (inactive),
Fc1ccc(-c2nn(-c3ccccc3Cl)c3c2cnc2ccccc23)cc1,-4.79% (inactive),
O=C(NC(=O)c1ccccc1)Nc1ccccc1O,,1.9 µM (active)
O=C(Cc1ccc(Cl)cc1)NCC(c1cccs1)S(=O)(=O)c1ccc(Cl)cc1 (stereo unspecified),-14.2% (inactive),
COc1ccc(CN2CCN(C(=O)c3cc(C4CC4)nn3-c3ccccc3)CC2)cc1F,-2.79% (inactive),
CC(C)c1ccc(NC(=O)CN(C)S(=O)(=O)c2ccc3c(c2)c(=O)n(C)c(=O)n3C)cc1,-17.2% (inactive),
COc1ccc(-n2c(SC)nc3sc4c(c3c2=O)CCN(C(C)=O)C4)cc1,-0.891% (inactive),
CCn1c(SCC(=O)N/N=C/c2ccccc2OCC(=O)O)nnc1-c1ccc(C(C)(C)C)cc1,,26.9 µM (active)
CCc1ccc(-c2cc(C(=O)NN3CCN(C)CC3)c3ccccc3n2)cc1,,2.69 µM (active)
Cc1ccc(C(=O)Nc2c(C#N)c(C)c(C)n2Cc2ccccc2)cc1,-1.22% (inactive),
COc1ccccc1N1CC(O)=C(c2nc3ccccc3s2)C1=N,-8.44% (inactive),
O=C(CCSCc1ccccc1F)N1CCN(c2ccc(Cl)cc2)CC1,-10.8% (inactive),
Cn1c(=O)c2c(nc(SCC(=O)Nc3ccc(F)cc3)n2Cc2ccccc2)n(C)c1=O,1.13% (inactive),
CCN(CC)c1ccc(C(=O)c2cnc(/N=C/N(C)C)s2)cc1,,16.9 µM (active)
O=C(O)CCCCCCCCc1cn(CN2C(=O)c3ccccc3C2=O)nn1,-0.842% (inactive),
Cc1ccc(/C=C/C(=O)OCC(=O)NCc2ccc(Cl)cc2)o1,-2.85% (inactive),
Cc1c(C)n(Cc2ccc(Cl)cc2)c2ccc(C(=O)N3CCN(c4ccccc4F)CC3)cc12,-5.91% (inactive),
